Compounds with a hit are over-represented: about 2.4% of the library has one in this group of screens.
D2 PAM-1: HTS Assay for Positive Allosteric Modulators of the Human D2 Dopamine Receptor: Primary Screen for Potentiators. D(2) dopamine receptor (Homo sapiens), P14416. HEK293 T-REx D2, calcium flux, EC20 dopamine potentiation. potentiation, % at 10 µM. 340,000 compounds, 0.34% hits. AID 485347, 2010;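 active means potentiation over 3 SD above the plate norm, cut at about 30% in these data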; further: 0% is about no effect
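Tetracycline-induced HEK293 T-REx cells force-coupled to calcium signalling expressed D2; compounds were pin-added after a 10 s baseline, read kinetically 180 s, then an EC20 dopamine challenge followed with a further 180 s calcium read.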
D2 antag: HTS Assay for Allosteric Antagonists of the Human D2 Dopamine Receptor: Primary Screen for Antagonists; D(2) dopamine receptor (Homo sapiens), P14416; HEK293 TREx D2 cells, calcium flux, dopamine EC80; inhibition, % at 10 µM; 340,000 compounds, 2% hits; AID 485344, 2010; in the data active means inhibition above about 30%; inactive means below that, where a call was filed; further: 0% is about no effect
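Read-out: kinetic calcium fluorescence (1 cycle/s) in inducible HEK293 T-REx D2 cells after an EC80 dopamine addition that followed 180 s compound preincubation. Loss of the dopamine response indicates antagonism.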
D2 ag-1: HTS Assay for Allosteric Agonists of the Human D2 Dopamine Receptor: Primary Screen for Agonists | D(2) dopamine receptor (Homo sapiens), P14416 | 340,000 compounds, 0.53% hits | activation, % at 2 µM | HEK293 T-REx D2 cells, calcium flux agonist mode;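 active means activation over 3 SD above normal in the single-dose calcium agonist read, cut at about 30% in these data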; further: 0% is about no effect
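In this primary screen, compounds producing a positive calcium signal within 180 s of addition to tetracycline-induced, force-coupled HEK293 Trex D2 cells are flagged; cells are dye-loaded with a no-wash calcium kit beforehand.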
D2 PAM-2: Beta-Arrestin HTS for Positive Allosteric Modulators of the Human D2 Dopamine Receptor: Potentiators | potentiation, % (test concentration not listed) | DiscoveRx D2 beta-arrestin cells, luminescence, 90 min; 100% = 57 uM dopamine signal | 360,000 compounds, 0.23% hits; in the data active means potentiation above about 50%; inconclusive means mostly about 30% to 49%
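D2 cells co-treated with compound plus 50 nM dopamine (EC20) for 90 min at 37 deg C to detect potentiation. Beta-arrestin recruitment was read as enzyme-fragment luminescence after 1 h at ambient temperature. Full response was set by 57 uM dopamine.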
D2 ag-2: Beta-Arrestin HTS for Positive Allosteric Modulators of the Human D2 Dopamine Receptor: Agonists. DiscoveRx PathHunter D2 beta-arrestin, luminescence, 90 min; 100% = 57 uM dopamine signal. activation, % (test concentration not listed). D(2) dopamine receptor (Homo sapiens), P14416. 360,000 compounds, 0.084% hits; in the data active means activation above about 40%; inconclusive means between about 15% and that limit
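Agonist mode: compounds alone added to overnight-plated D2 PathHunter cells for 90 min at 37 C, with 57 uM final dopamine (EC100) defining full response. Beta-arrestin recruitment detected by chemiluminescent reagent, read after 1 h at ambient temperature.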
D3 arrestin ag: qHTS of D3 Dopamine Receptor Agonist: D3 Dopamine Receptor B-arrestin Agonist Confirmatory Assay | 2,300 compounds, 4% hits | shares compounds with D2 ag-1 | DiscoveRx D3 beta-arrestin cells, luminescence, 90 min | Potency, µM (doses to about 76.9 µM), for inactives: at the highest dose activation, hits mostly activators;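 further: potency means the concentration at half of the fitted maximal effect; 100% = dopamine control response; nearly all actives have a fitted effect of over 70% in size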
Target sequence (P35462 whole entry, looked up): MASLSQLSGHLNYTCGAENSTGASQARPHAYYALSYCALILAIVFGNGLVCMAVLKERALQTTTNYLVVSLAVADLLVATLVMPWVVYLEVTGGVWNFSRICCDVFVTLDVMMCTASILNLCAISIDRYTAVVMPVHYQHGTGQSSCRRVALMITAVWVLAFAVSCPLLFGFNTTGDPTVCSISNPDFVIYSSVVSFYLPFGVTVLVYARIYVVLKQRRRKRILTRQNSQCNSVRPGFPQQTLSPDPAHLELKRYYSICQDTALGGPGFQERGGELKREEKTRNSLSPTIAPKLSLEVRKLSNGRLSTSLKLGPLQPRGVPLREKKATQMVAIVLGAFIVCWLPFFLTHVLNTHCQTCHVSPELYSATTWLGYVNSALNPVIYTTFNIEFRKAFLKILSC
D2 ag-3: qHTS of D3 Dopamine Receptor Agonist: D2 Dopamine Receptor B-arrestin Agonist Counterscreen | shares compounds with D2 ag-1 | DiscoveRx PathHunter D2 beta-arrestin, luminescence, 90 min; response scale: percent relative to full dopamine signal | Potency, µM (doses to about 76.9 µM), for the others: at the top dose activation, hits mostly activators | 2,300 compounds, 5.9% hits; further: potency means the concentration at half of the fitted maximal effect; % of control where 0% means no effect; nearly all actives have a fitted effect of over 70% in size
* hit, by the source's call; ? = inconclusive; . = no result given. Unless noted, the call rests on the fitted dose curve; in most records, active means well fitted activation curve with a large enough effect; inconclusive means small, poorly fitted or top-dose-only effect; inactive means flat fitted curve, though single readings scatter.

SMILES	D2 PAM-1	D2 antag	D2 ag-1	D2 PAM-2	D2 ag-2	D3 arrestin ag	D2 ag-3
Cn1c(C(=O)NCCCN2CCN(c3ccccc3F)CC2)cc2c(=O)n(C)c3ccccc3c21	-21	98*	73*	-5	?	11%	?
COc1ccc(Nc2nc(N)nc(CN3CCN(c4ccc(F)cc4)CC3)n2)cc1	-25	17	43*	5	7	1%	11%
CN(c1ccc(C(=O)NCC2CCCO2)cc1)S(=O)(=O)c1ccc(Cl)cc1 (centres undefined)	.	.	.	-13	0	.	.
O=C(c1ccccc1OC(F)F)N1CCN(S(=O)(=O)c2ccc3c(c2)OCCCO3)CC1	5	1	1	-4	2	-1%	5%
CCOC(=O)C1CCN(Cc2cnc(Oc3ccc(N)cc3)s2)CC1	-31	67*	76*	17	?	3%	?
O=C1CN(C(=O)COc2ncnc3ccccc23)c2ccccc2N1	3	-10	0	-16	-3	.	.
CN(CCOc1ccc(Cl)cc1)Cc1cccc(S(=O)(=O)N(C)C)c1	-37	48*	70*	-8	13	7.1µM*	?
CCCCN(C)c1nnc(NC(=O)Nc2cccc(C(C)=O)c2)s1	-3	.	-1	.	.	.	.
CCOc1cccc(C(=O)N(Cc2ccc(C)o2)C2CCS(=O)(=O)C2)c1 (centres undefined)	5	.	0	.	.	.	.
Cc1cc(Cl)ccc1NC(=O)C1CCN(c2nnc(-n3c(C)ccc3C)s2)CC1	-5	.	0	.	.	.	.
COc1ccc(C2CC(=O)N(CC(=O)Nc3ccc(C)c(Cl)c3)c3ccccc3S2)cc1OC (centres undefined)	15	.	0	.	.	.	.
CC(=O)c1ccc(N2CCN(C(=O)C3CCCN(S(=O)(=O)c4cnc[nH]4)C3)CC2)cc1 (centres undefined)	6	32*	1	-6	-2	-3%	-7%
COc1cc(C2C(=O)N(C3CCCCCC3)CC(=O)N2Cc2ccccc2)ccc1OC(C)C (centres undefined)	8	.	1	.	.	.	.
O=C(NC1CCCCC1)c1cc(C2CC2)nn1-c1ccccc1	.	.	.	2	14	3%	11%
O=C(NCCNS(=O)(=O)c1ccccc1)c1ccc([N+](=O)[O-])cc1	-22	28	58*	1	-1	0%	3%
O=C(OCCc1cc2ccccc2c(=O)o1)c1ccc(C(F)(F)F)cc1	23	2	0	-7	-2	-5%	0%
Oc1ccc(-c2csc(-c3ccccc3)n2)cc1O	-1	-22	0	15	4	.	.
Cn1c(=O)c2c(ncn2CC(=O)N2CCN(c3ccc([N+](=O)[O-])cc3)CC2)n(C)c1=O	-1	-4	0	-2	0	.	.
Cn1cc(CNCc2ccc(-n3cccn3)cc2)c(-c2ccccc2F)n1	-22	44*	46*	-10	?	27%	?
COc1cc([C@H]2[C@@H]3CCCC[C@]3(O)CCN2CC(=O)Nc2ccc(C)cc2C)ccc1O	-5	-4	29	2	0	8%	-3%
COc1ccc(Cl)cc1Nc1nc2ccc(C(=O)c3ccccc3)cc2n2cnnc12	-1	.	0	.	.	.	.
COc1cc(OC)cc(-c2c(-c3cccs3)c3cc(-c4ccc(SC)cc4)ccc3n2C)c1	1	58*	0	-2	2	7%	1%
CC(COc1ccccc1)N1CCC(CO)(Cc2ccccc2)CC1 (centres undefined)	-12	85*	68*	-11	?	6%	?
CC(C)(C)OC(=O)N1CCC(c2c(C(=O)NCc3cccc(Cl)c3)cnn2-c2ccc(F)cc2)CC1	-3	.	2	.	.	.	.
Cc1cccc(Nc2ncnc(N)c2[N+](=O)[O-])n1	4	-26	1	-5	-4	.	.
SMILES	D2 PAM-1	D2 antag	D2 ag-1	D2 PAM-2	D2 ag-2	D3 arrestin ag	D2 ag-3
O=C(CCN1CCCCC1)c1ccc2c(c1)OCCO2	6	-27	2	-20	-4	.	.
CC(C)CCNC(=O)c1ccc(Cn2c(SCC(=O)NC(C)C)nc3ccccc3c2=O)cc1	-13	.	1	.	.	.	.
CCN(CC)c1nc2c(S(=O)(=O)c3ccccc3)nnn2c2ccc(Cl)cc12	.	.	1	.	.	.	.
O=C(NCC(c1ccco1)N1CCN(c2ccccc2)CC1)c1cccs1 (centres undefined)	12	27	5	-7	11	14%	17%
COc1ccc(OC)c(S(=O)(=O)NCc2cn3ccsc3n2)c1	-9	-2	26	-8	-4	-5%	2%
O=C(COC(=O)C1CCN(S(=O)(=O)c2ccccc2)CC1)NCCc1ccccc1	0	-24	0	1	0	-2%	0%
COc1ccc(S(=O)(=O)N2CCC(N3CCN(c4ccccc4OC)CC3)CC2)cc1	-20	-15	37*	-13	1	-8%	7%
O=S(=O)(c1ccccc1)c1cc(O)ccc1O	12	2	1	-1	?	.	.
O=C(CSc1nnc(-c2ccncc2)n1-c1ccccc1)Nc1ccc(Br)cc1	-10	.	2	.	.	.	.
OCC[C@H]1C[C@@H](O)[C@H](O)[C@@]2(Cc3ccccc3CO2)O1	9	0	0	-7	-3	-5%	-4%
O=C(Nc1ccc(NC(=O)c2ccc([N+](=O)[O-])cc2[N+](=O)[O-])cc1)c1ccco1	-13	0	47*	?	-1	?	13%
COc1cc(NC(=O)CCCc2nnc3n(CC(C)C)c(=O)c4sccc4n23)cc(OC)c1	-5	.	0	.	.	.	.
Cc1ccc2c(c1)[nH]c1c(=O)n(Cc3ccco3)cnc12	-17	18	33*	2	-1	1%	0%
FC(F)(F)c1ccccc1NC(=S)N1CCN(c2ccccn2)CC1	-5	-8	41*	2	-2	3%	1%
